# Screening results (PubChem BioAssay)
# CYP2C9 activ = activators of human CYP2C9; activation factor at 5 µM; actives 1.4% (n = 96,000); P11712; AID 1024; recombinant CYP2C9, luciferin-H conversion, luminescence; active compounds read high; factor 1 = untreated enzyme, 0 = blocked;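 active = activation factor of 2 or more for CYP2C9 at a 5 µM dose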
# CYP2C19 activ = activators of human cytochrome P450 2C19 | AID 1025 | 96,000 tested, under 10 active | activation factor at 5 µM | recombinant CYP2C19, luciferin-H EGE luminescence; active compounds read high; 0 = fully inhibited enzyme, 1 = untreated enzyme;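 active = activation factor of at least 2 at 5 µM in the primary screen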
# Target sequence (P33261 whole entry, looked up): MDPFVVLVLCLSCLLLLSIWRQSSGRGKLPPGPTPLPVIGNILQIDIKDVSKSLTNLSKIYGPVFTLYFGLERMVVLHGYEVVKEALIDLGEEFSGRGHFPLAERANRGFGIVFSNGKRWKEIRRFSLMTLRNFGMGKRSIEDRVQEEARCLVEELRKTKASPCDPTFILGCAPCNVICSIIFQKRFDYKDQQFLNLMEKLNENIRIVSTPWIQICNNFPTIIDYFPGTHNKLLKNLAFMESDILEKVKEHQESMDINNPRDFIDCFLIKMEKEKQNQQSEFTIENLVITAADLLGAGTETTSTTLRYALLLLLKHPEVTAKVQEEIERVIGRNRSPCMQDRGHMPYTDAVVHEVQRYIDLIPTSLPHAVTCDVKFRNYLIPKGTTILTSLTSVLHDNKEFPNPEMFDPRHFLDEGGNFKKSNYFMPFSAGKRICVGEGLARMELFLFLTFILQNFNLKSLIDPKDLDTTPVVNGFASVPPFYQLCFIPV
# CYP2C9 inh = human CYP2C9 inhibition | P11712 | CYP2C9 Supersomes, luciferin-H conversion, luminescence | inhibition, % at 5 µM | actives 20% (n = 96,000);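 active = blocking of liver enzyme CYP2C9 beyond about 50% at 5 µM, limit read from the data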
# Cav32 inh = blocks human Cav3.2 T-type calcium channel; O95180; Cav3.2-expressing cells, Fluo-4 calcium fluorescence FDSS; active compounds read low; B-score at 10 µM; actives 4% (n = 100,000);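 active = single-dose well whose peak fluorescence ratio is a statistical outlier from its plate by either plate-standardised score or position-corrected B-score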
# CYP2C19 inh = blocks human cytochrome P450 2C19; P33261; CYP2C19 Supersomes, luciferin-H EGE luminescence, 30 min; inhibition, % at 5 µM; actives 21% (n = 96,000);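 active = CYP2C19 inhibition above a set limit at 5 µM in the primary screen, cut at about 50% in these data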
# Pyk2 oligo antag = antagonists of human Pyk2 oligomerization. Q293 cells, Pyk2 FERM NanoBiT luminescence; active compounds read low. z-score (the deposit names both 25 µM and 10 µM). Q14289. actives 0.83% (n = 99,000);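 active = Z-score of -3 or lower, scaled per plate to the spread of control and sample wells; inactive = z-score above -3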;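 note: negative z-score means lost luminescence so less FERM oligomerization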
# Numbers stand for hits; 0 = inactive; - = no result given. Compounds with a hit are over-represented: about 27% of the library has one in this group of screens.
SMILES,CYP2C9 activ,CYP2C19 activ,CYP2C9 inh,Cav32 inh,CYP2C19 inh,Pyk2 oligo antag
CC(C)CCNC(=O)c1c(N)n(CC2CCCO2)c2nc3ccccc3nc12 (stereo not drawn),0,0,95,-4.2,61,0
COP(=S)(OC)SCN1C(=O)c2ccccc2C1=O,0,0,71,0,98,-
CN1CCN(C(=O)COc2ccc(-c3nc4ccccc4s3)cc2)CC1,0,0,0,0,0,0
COc1cc(C2SCC(=O)Nc3c2c(C)nn3-c2ccccc2)cc(OC)c1OC (stereo not drawn),0,0,69,0,79,0
C/C=C1/CN2C3CC1C(CO)(C(=O)OC)C2Cc1c3n(C)c2ccccc12 (stereo not drawn),-,-,-,0,-,-
Nc1ccccc1C(=O)OCC(=O)N1CCc2ccccc21,0,0,0,0,0,0
COCCNC(=O)c1c(NC(=O)c2ccco2)n(Cc2ccccc2)c2nc3ccccc3nc12,0,0,76,0,0,0
Cc1nn(C2CCOC(C)(C)C2)c2c1C(c1ccc3c(c1)OCO3)SCC(=O)N2 (stereo not drawn),0,0,0,0,0,0
C[C@@H]1C2C[C@@]34COC(=O)C3=CC=C[C@H]4[C@@]13C[C@H](c1ccoc1)O[C@@H]3O2,-,-,-,0,-,-
O=C(Nc1ccc(C(F)(F)F)cc1)c1cccn(Cc2ccc3c(c2)OC(F)(F)O3)c1=O,0,0,0,0,0,0
CCOC(=O)C1=C(C)OC(N)=C(C#N)C12C(=O)Nc1ccc(C)cc12 (stereo not drawn),0,0,0,0,0,0
Cc1cccc(C)c1NC(=O)c1cccn(Cc2ccc3c(c2)OC(F)(F)O3)c1=O,0,0,0,-,68,0
CN1C(=O)C(=Cc2ccc(N3CCCCCC3)o2)C(=O)N(C)C1=S,0,0,0,-7.1,59,0
CCCCN1CCC(C#N)(Nc2ccccc2)CC1,0,0,0,0,71,0
CCC(C)NC(=O)c1c(N)n(Cc2ccc3c(c2)OCO3)c2nc3ccccc3nc12 (stereo not drawn),0,0,67,0,0,0
O=C(Nc1cccc(C(F)(F)F)c1)c1cccn(Cc2ccc3c(c2)OC(F)(F)O3)c1=O,0,0,65,-,0,0
CC(=O)O[C@@H]1/C=C/[C@](C)(O)C[C@@H](C)C/C=C/[C@H]2[C@@H]3O[C@]3(C)[C@@H](C)[C@H]3[C@H](Cc4ccccc4)NC(=O)[C@@]312,-,-,-,0,-,-
CCc1cc2c(s1)NC(=O)CN=C2c1cccs1,0,0,0,0,0,0
CC(C)Oc1cccc(NC(=O)c2cccn(Cc3ccc4c(c3)OC(F)(F)O4)c2=O)c1,0,0,84,-,0,0
O=C(C1CC(c2ccccc2O)=NO1)N1CCC2(CC1)OCCO2 (stereo not drawn),0,0,0,0,100,0
CP(=O)(O)CCCN,0,0,0,0,61,0
CN(C)C1(c2nnnn2CCOC(=O)Nc2ccc(Cl)cc2)CCCCC1,0,0,87,-3,100,0
CN(C)C1(c2nnnn2-c2ccc(Cl)cc2)CCCCC1,0,0,0,-,93,-
Cc1ccc(N2C(=O)NC(=O)C3(Cc4ccccc4N4CCN(c5ccccc5)CC43)C2=O)cc1 (stereo not drawn),0,0,0,-6.8,0,0
C#CCN(C)[C@H](C)Cc1ccccc1,-,-,-,0,-,-
SMILES,CYP2C9 activ,CYP2C19 activ,CYP2C9 inh,Cav32 inh,CYP2C19 inh,Pyk2 oligo antag
NC(=O)Nc1ccc(C(=O)OCC(=O)Nc2ccc(Cl)cc2C(=O)c2ccccc2)cc1,-,-,-,-,-,0
CC1SC2(CN3CCC2CC3)NC1=O (stereo not drawn),0,0,0,0,0,0
c1ccc2c(c1)[nH]c1cnccc12,-,-,-,0,-,-
Cc1c2ccncc2c(C)c2c1[nH]c1ccccc12,-,-,-,-4.4,-,-
CN(C)CP(=O)(Nc1ccccc1)N(C)C (stereo not drawn),0,0,0,0,0,0
CCN1C[C@@]2(COC)C3[C@@H](OC)[C@H]4[C@@H]1[C@@]3(C1C[C@H]3[C@H](OC(=O)c5ccccc5)C1[C@]4(OC(C)=O)C[C@H]3OC)[C@@H](OC)C[C@H]2O (stereo partly drawn),-,-,-,0,-,-
C=C(C)CN1CC[C@]23c4c5ccc(O)c4O[C@H]2c2[nH]c4ccccc4c2C[C@@]3(O)C1C5,-,-,-,0,-,-
Nc1ccccc1C(=O)OCCOc1ccccc1,0,0,74,0,92,0
CC(C)Oc1cc(-n2c(=S)[nH]c3ccccc3c2=O)c(Cl)cc1Cl,0,0,72,0,90,0
CCOc1ccc(-n2c(O)c(C=Nc3ccc(N4CCOCC4)cc3)c(=O)[nH]c2=O)cc1,0,0,0,0,0,0
Cn1cc(C(=O)c2ccccc2)c2ccccc21,2.9,0,0,0,0,-
CCOC(=O)CN1C(=O)C2(C(C#N)=C(N)Oc3ccccc32)C(C(=O)OC)=C1C (stereo not drawn),0,0,0,-,0,0
COc1ccc2[nH]c(C)c(CCN3CCC(=O)C(C)C3C)c2c1 (stereo not drawn),0,0,51,0,89,-
CCC(C)NC(=O)c1c(N)n(CC2CCCO2)c2nc3ccccc3nc12 (stereo not drawn),0,0,0,-8.7,0,0
O=c1cccc2n1CC1CC2CN(Cc2c(Cl)cccc2Cl)C1 (stereo not drawn),0,0,70,0,97,0
CN1C2CCC1CC(=NO)C2,-,-,-,0,-,-
CCOC(=O)N(CC)c1ccc(C(O)(C(=O)OC)C(F)(F)F)cc1 (stereo not drawn),0,0,0,0,64,0
COC(=O)C1=CO[C@@H](C)[C@@H]2CN3CC[C@@]4(C(=O)Nc5ccccc54)[C@@H]3C[C@H]12,-,-,-,0,-,-
CC(C)Sc1nnc([C@@H](N)Cc2c[nH]c3ccccc23)o1,0,0,0,0,77,0
Cc1nn(-c2ccccc2)c2c1C(c1ccc3c(c1)OCO3)SCC(=O)N2 (stereo not drawn),0,0,90,0,90,0
COc1cc(-n2c(=S)[nH]c3ccccc3c2=O)c(Cl)cc1Cl,0,0,58,0,90,0
O=C(COc1ccccc1)N1CCN(C2CCCC2)CC1,0,0,0,0,64,0
FC(F)(F)c1ccc2c(c1)NP(=S)(N1CCOCC1)c1nccn1-2 (stereo not drawn),0,0,0,0,61,0
CO[C@H]1[C@@H](OC)CC(OC2OC(CO)C(O)C(O)C2O)/C(=C\C#N)[C@@H]1O (stereo partly drawn),-,-,-,0,-,-
CC(=NCCCN1CCOCC1)c1c(O)[nH]c(=O)[nH]c1=O,0,0,0,0,0,0
COc1cccc(/C=C2\N=C(c3cncc(Br)c3)OC2=O)c1,-,-,-,-,-,0
CC(Cc1ccccc1Sc1ccccc1O)N(C)C (stereo not drawn),0,0,0,0,61,0
COc1ccc(OP(=O)(Nc2ccccc2)Nc2ccccc2)cc1,0,0,69,0,83,0
